Screening results from PubChem BioAssay.
Sampled rows, rich in hits. Any-hit rate of the full collection: about 11%.
ALDH1A1 block – blocks purified human ALDH1A1 activity | Purified ALDH1A1, NADH fluorescence, propionaldehyde substrate | actives 7.3% (n = 220,000) | P00352 | Potency, µM (top dose mostly 75.3 µM), inactives show at the top dose activity, negative = inhibition, most hits filed as inhibitors | AID 1030;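 further: potency means the concentration at half of the fitted maximal effect; plate controls were no enzyme wells and a reference inhibitor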
Target sequence (P00352 whole entry, looked up): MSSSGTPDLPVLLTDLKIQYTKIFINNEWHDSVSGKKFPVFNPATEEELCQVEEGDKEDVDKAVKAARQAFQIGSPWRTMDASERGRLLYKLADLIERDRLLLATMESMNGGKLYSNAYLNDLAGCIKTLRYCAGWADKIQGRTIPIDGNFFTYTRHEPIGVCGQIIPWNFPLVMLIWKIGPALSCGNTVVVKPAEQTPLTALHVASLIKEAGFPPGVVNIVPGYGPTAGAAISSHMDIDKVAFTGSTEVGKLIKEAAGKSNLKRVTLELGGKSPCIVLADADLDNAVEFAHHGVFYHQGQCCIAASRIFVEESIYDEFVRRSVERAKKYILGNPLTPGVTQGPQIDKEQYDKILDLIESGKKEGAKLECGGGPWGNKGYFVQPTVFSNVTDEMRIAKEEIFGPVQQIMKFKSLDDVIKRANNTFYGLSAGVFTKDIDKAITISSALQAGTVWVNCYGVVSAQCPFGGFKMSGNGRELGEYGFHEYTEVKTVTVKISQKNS
HPGD inh – blocks human HPGD enzyme activity. P15428. purified HPGD, NADH fluorescence kinetic, PGE2 substrate. Potency, µM, for inactives: top-dose activity change, negative = inhibition, actives largely listed as inhibitors. actives 4.3% (n = 150,000). AID 894; further: potency means the concentration at half of the fitted maximal effect
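20 nM HPGD preincubated 15 min at room temperature with compound in 50 mM Tris-HCl pH 8, 0.01% Tween 20. Started with 1 mM NAD+ and 30 uM prostaglandin E2; NADH fluorescence (360/450 nm) read 5 times over 30-s intervals, last minus first.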
PNC assembly inh – blocks assembly of the perinucleolar compartment; PC3M PTB-GFP, PNC prevalence imaging, 16 h; active compounds read low; activity change (PNC), negative = inhibition, % at 10 µM; actives 3.1% (n = 140,000); AID 2417;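 active means readout at or below -70, meaning at least 70% loss of cells showing the perinucleolar compartment, a nuclear body marking cancer cells; inconclusive means readout between -30 and a set limit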;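 further: plate controls were DMSO wells for no effect and camptothecin positive control wells for full effect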
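PC3M cells stably expressing PTB-GFP, 750–1000 cells/well, treated 16 h at 37 °C with compound (23 nl of library stock), in duplicate. After paraformaldehyde fixation and Hoechst stain, imaged at 20x; PNC prevalence scored by image analysis.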
An asterisk follows results filed as active; ? = inconclusive; nt = no result given; ! = not active in a repeat; [ ] = dose if it differs, or a comment. Unless noted, the call rests on the fitted dose curve; in most records, active means well fitted inhibition curve with a large enough effect (not every such curve was filed as active); inconclusive means small, poorly fitted or top-dose-only effect, or another doubt; inactive means no such curve, though single readings can be large or run the other way. Unless noted, on the % scale 0 is the no-effect control and ±100 the full control effect.

SMILES	ALDH1A1 block	HPGD inh	PNC assembly inh
Cc1ccc(S(=O)(=O)N(C)C)cc1-n1c(SCC(=O)Nc2ccc(F)c(F)c2F)nc2ccccc2c1=O	-1.4%	-12.4%	-16.4
N#CCN1CCN(CC(=O)Nc2cccc3ccccc23)CC1	6.6%	-6.9%	-11.7
COCCCn1c(SCC(=O)n2c(C)c(C)c3ccccc32)nnc1-c1ccoc1C	25.1µM*	-10.6%	?
Cc1ccc(NC(=O)CCn2c(=O)oc3ccccc32)c(C)c1	-1.7%	-9.3%	14.2
Cc1ccc(-c2noc(CCC(=O)Nc3ccccc3C)n2)cc1	-4.2%	-7.5%	6.6
O=C(COC(=O)c1ncc(Cl)c(Cl)c1Cl)c1ccc(Cl)s1	?	?	26.1
CCOC(=O)c1[nH]c2ccccc2c1NC(=O)Nc1ccc(OC)cc1	-10.4%	?	-7.9
COc1cc(/C=C2/C(=O)NN(c3ccc(Cl)cc3)C2=O)ccc1OC(=O)c1ccco1	?	7.94µM*	19.2
CCCSc1nnc2nc3c(nn12)c1ccccc1n3C	?	-10.4%	6.0
CN=CC1=C(O)CC(C)(C)CC1=O	0.3%	-6.5%	-16.3
Nc1nonc1C(=O)NCCNC(=O)c1ccccc1F	0.6%	3.7%	30.2
Cc1nnc(SCC(=O)O)s1	1.8%	nt	nt
COc1ccc(/C=N/Nc2nc(C)c([N+](=O)[O-])c(N(C)c3ccccc3)n2)cc1OC	-1.8%	-21.1%	?
COc1ccc(Oc2ncc3nc(C)c(=O)n(Cc4cccs4)c3n2)cc1	-9.4%	-9.3%	nt
Cc1cccc(Nc2nc3c(s2)CCCC3)c1	20µM*	-13.4%	-10.5
Clc1ccc2[nH]cc(-c3nnnn3-c3ccc4ccccc4c3)c2c1	9.46µM*	-22.5%	-6.6
CCOc1ccc(OCC)c(NC(=O)CSc2nc3c(c(=O)n(C)c(=O)n3C)n2C)c1	-2.3%	-8.1%	56.7
COCCCNCCOCCOc1ccc(Cl)cc1C(C)(C)C	-6.4%	-15.4%	-21.8
COc1ccc(NC(=O)c2sc(=S)[nH]c2N)cc1	10µM*	28.2µM*	13.6
Cc1cccc(OCC(=O)N2CCOCC2)c1	-1.4%	-8.6%	40.4
CCOC(=O)C1=C(c2ccccc2)NC(=S)NC1c1ccc(C)c([N+](=O)[O-])c1 (stereo not drawn)	0.251µM*	-17.6%	3.1
Cc1ccnc2nc(C(=O)NCCc3ccc(F)cc3)nn12	16.6%	-20.0%	-8.8
Cc1cc(C)c(S(=O)(=O)c2ccc(Cl)cc2C)c(Cl)n1	10.7%	nt	nt
COc1cccc([C@@H]2Oc3ccc(OC)cc3C(=O)[C@H]2OC(=O)Nc2ccc(C)c(Br)c2)c1	?	-14.2%	nt
COc1ccc(N/C=C2/Sc3ccccc3NC2=O)cc1	3.98µM*	nt	nt
SMILES	ALDH1A1 block	HPGD inh	PNC assembly inh
Cc1nnc(NC(=O)C2CCCCC2)s1	1.0%	-11.8%	37.9
O=C(Cn1ncc(Cl)c(Cl)c1=O)N1CCc2ccccc21	10µM*	nt	nt
CC(=O)c1ccc(NC(=S)N2C(C)CCCC2C)cc1 (stereo not drawn)	-11.0%	nt	13.2
CC(C)(O)C#Cc1ccc(C(=O)N2CCN(c3ccc(Cl)cc3)CC2)cc1	4.1%	nt	nt
Cc1cc(C)c(C#N)c(SCC(=O)C(C)(C)C)n1	?	31.6µM*	54.6
Cc1ccc(/C=N/n2c(-c3cccnc3)n[nH]c2=S)s1	?	12.6µM*	-23.3
COc1ccc(Nc2nnc(SCC(=O)c3cc(C)n(CC4CCCO4)c3C)s2)cc1 (stereo not drawn)	6.31µM*	-25.6%	23.3
Cn1c(=O)cc(NCc2ccccc2)[nH]c1=O	-2.9%	-16.5%	-90.8*
O=c1[nH]c(CSc2nnc(Cc3ccccc3)o2)nc2ccccc12	-2.5%	nt	nt
O=S(=O)(c1ccccc1)N1CCN(c2cc(-c3ccccc3)nc3ncnn23)CC1	?	-11.1%	12.5
C=CCn1c(-c2cccnc2)n[nH]c1=S	8.5%	0.5%	5.8
CCN1CCCc2cc(CN(CCN3CCOCC3)C(=S)Nc3ccc(OC)c(Cl)c3)ccc21	17.8µM*	nt	nt
CC(=O)OC(COc1ccccc1)Cn1cnc2cc(C)c(C)cc21 (stereo not drawn)	-7.9%	nt	nt
Cc1nc(N)sc1N=Nc1ccc(Br)cc1	1.2%	-10.1%	35.6
CCOC(=O)Cn1nnnc1C(CC)N(Cc1cc2ccc(C)cc2[nH]c1=O)C1CCCC1 (stereo not drawn)	20µM*	-16.5%	-19.9
COc1cccc(/C=N/NC(=S)Nc2cccnc2)c1	5.1%	nt	nt
